Source: PubChem BioAssay AID1671190 (National Center for Advancing Translational Sciences (NCATS), 2021)
Among all 580,000 compounds or so, about 6,100 (1.1%) were called active. Inconclusive results (about 15%) are left out. This is one part of a sample in which actives are shown more often than they occur. The call rests on the fitted dose curve; in most records, active means well fitted inhibition curve with a large enough effect; inconclusive means small, poorly fitted or top-dose-only effect, or another doubt; inactive means no such curve, though single readings can be large or run the other way.

Target: Polyunsaturated fatty acid lipoxygenase ALOX12 (Homo sapiens) (UniProt P18054)
Sequence (P18054 whole entry, looked up): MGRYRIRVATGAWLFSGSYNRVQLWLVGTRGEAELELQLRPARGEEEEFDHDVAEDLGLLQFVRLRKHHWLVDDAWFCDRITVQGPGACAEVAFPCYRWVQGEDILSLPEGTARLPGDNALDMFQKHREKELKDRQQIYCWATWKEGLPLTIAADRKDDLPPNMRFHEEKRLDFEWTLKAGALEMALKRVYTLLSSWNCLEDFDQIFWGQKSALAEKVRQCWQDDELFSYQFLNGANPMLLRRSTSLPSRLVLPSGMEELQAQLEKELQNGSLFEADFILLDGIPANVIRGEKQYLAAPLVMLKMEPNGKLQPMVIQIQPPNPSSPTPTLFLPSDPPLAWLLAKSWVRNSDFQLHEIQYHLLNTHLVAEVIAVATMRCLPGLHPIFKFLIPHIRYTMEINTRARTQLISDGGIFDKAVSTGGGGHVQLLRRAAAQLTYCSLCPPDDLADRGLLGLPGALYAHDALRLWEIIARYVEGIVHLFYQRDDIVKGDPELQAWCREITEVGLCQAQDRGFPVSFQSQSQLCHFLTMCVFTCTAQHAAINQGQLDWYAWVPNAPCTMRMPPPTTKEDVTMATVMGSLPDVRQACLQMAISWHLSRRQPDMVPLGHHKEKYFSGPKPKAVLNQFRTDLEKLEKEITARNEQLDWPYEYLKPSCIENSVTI
Experiment: Primary qHTS assay for inhibitors of human arachidonate 12S-lipoxygenase (ALOX12): Round 2
Conditions: purified 12hLO, xylenol orange hydroperoxide absorbance; series mostly up to 108 µM
In short: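 Purified human 12hLO (150 nM final) in 25 mM Hepes, 0.01% Triton X-100, pH 7.0 was preincubated 15 min at room temperature with compound. Then 40 uM arachidonic acid was added, 30 min. Hydroperoxide was read by Fe-XO absorbance ratio 573/405 nm.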
Potency means the concentration at half of the fitted maximal effect.

Potency, inactive:
COc1ccc(NC(=O)c2nn(C)c(=O)c3ccccc23)cc1OC(F)F, Cc1ccc(N2C(=O)C3N=NN(CC(=O)N4N=C(c5cccc6ccccc56)CC4c4ccccc4)C3C2=O)cc1 (stereo not given), N#Cc1ccc(-c2cccs2)nc1SCc1ccc(Br)cc1, OCCCNC(=S)Nc1ccccc1F, Cc1ccc(NC(=O)CCC2CCCC2)c(C)c1, O=C(NCc1ccc(Cl)c(Cl)c1)C1CCN(c2ncnc3nc[nH]c23)CC1, CC(=O)OC1C2COC(O2)C(OC(C)=O)C1OC(C)=O (stereo not given), COC(=O)c1sc2ncccc2c1-n1c(C)ccc1C, COCCN1C(=O)c2n[nH]c(-c3ccco3)c2C1c1ccc(O)cc1 (stereo not given), CN(CC(=O)Nc1cc(Cl)ccc1F)Cc1ccccc1N1CCCCC1, CCCCC(CC(C)O)c1n[nH]c(=S)n1-c1ccccc1 (stereo not given), O=C1CC(NCc2ccoc2)CN1CCc1cccc(Cl)c1 (stereo not given), Fc1ccc(NCC23CC4CC(CC(C4)C2)C3)cc1, CC(C)c1ccc(C(=O)N/N=C/CCc2ccccc2)cc1, COc1cc(/C=N/O)ccc1O, O=C(COc1ccc2ccccc2c1)Nc1nc2n(n1)C(c1ccc(Cl)cc1)CC(=O)N2 (stereo not given), CC1(C)Cc2c(sc3c2c(=O)n(CCO)c(=O)n3CCc2ccccc2)CO1, CCc1cccc(NC(=O)c2cccc(S(=O)(=O)N3CCOCC3)c2)c1, COc1cc(C=CC(=O)O)ccc1O, C=CCOc1cccc(C2NC(=O)c3ccccc3O2)c1 (stereo not given), COc1ccc(Cl)cc1C(=O)OCCOc1ccccc1F, CCN1C(=O)[C@@H]2[C@@H](c3ccc(-c4ccc(OC)cc4)c(OC)c3)N3CCC[C@@]3(C(=O)OC)[C@@H]2C1=O, COc1ccc2cc(C(=O)C3CCCN(C(=O)c4sc(C)nc4C)C3)ccc2c1 (stereo not given), C=CCN(C)C(=O)C[C@@H]1c2nc(NC(=O)c3ccc(C(C)(C)C)cc3)sc2C[C@@H]2[C@](C)(CO)[C@H](O)CC[C@]21C, Cc1oc(-c2nc(C#N)c(N3CCCCCC3)o2)cc1S(=O)(=O)N1CCCCC1, CCn1ncc(N2CCC(NC(=O)c3ccc(OC(C)C)cc3)CC2)cc1=O, Cc1nn(-c2ccccc2)c2[nH]c(C(F)(F)F)cc(=O)c12, Cc1ccc(C)c(NC(=S)NNC=O)c1, Cc1ccc(/C=C/C(=O)/C=C/c2ccc(C)cc2)cc1, CN(CC(=O)NC(C)(C)C)Cc1cccc2cccnc12, Cc1cc2oc(=O)cc(COC(=O)c3cc(S(=O)(=O)N(C)C)ccc3NCCO)c2cc1C, O=C(CN1C(=O)CC2(CCCCC2)C1=O)c1c[nH]c2ccccc12, COC(=O)C[C@@H]1C=C[C@@H](NS(=O)(=O)c2cccc(OC)c2)[C@@H](CO)O1, Cn1c(C(=O)NCCNC(=O)c2cccc(F)c2)cc2ccccc21, O=C1COc2ccc(Nc3ccccc3F)nc2CN1Cc1ccccc1F, CCOC(=O)COc1ccc2c(=O)c(-c3ccc(OC)c(OC)c3)c(C)oc2c1, CSc1ccc(/C=N/N2CCN(Cc3ccccc3Cl)CC2)cc1, Cc1ccccc1S(=O)(=O)N1CCCC(CCC(=O)NCC2CCCCC2)C1 (stereo not given), CCn1nc(C(=O)Nc2ccccn2)c2ccccc2c1=O, CCN(c1ccc(-c2csc(-c3ccccc3)n2)cc1)S(C)(=O)=O, COc1ccccc1N1CCN(C(=O)CSc2nccn3nc(-c4ccccc4)cc23)CC1, CC1CC(C)(C)NC(=S)N1CCC(=O)N1CCN(Cc2ccccc2)CC1 (stereo not given), Cc1ccc2cc(C(=O)NCc3cccnc3-n3cccn3)c(C)nc2c1, C=CCNCc1ccc(Cl)c(Cl)c1, CCNC(=O)CN(c1ccc(C)cc1)S(=O)(=O)c1ccc(SC)cc1, CN(CC(=O)Nc1ccc(N2CCOCC2)cc1)CC(=O)Nc1ccccc1[N+](=O)[O-], Cc1cc(C(=O)OCC(=O)NC(=O)c2ccccc2)c2ccccc2n1, CC(CNC(=O)c1cc2ccccc2s1)N1CCCC1 (stereo not given), O=C(Nc1ccc2c(c1)OCCO2)C(=O)c1c[nH]c2cc(F)ccc12, COCCNC(=O)COc1ccc2c(C)c(Cc3ccccc3)c(=O)oc2c1C, O=C(Cc1ccc(Cl)cc1)Oc1ccc2ccccc2c1, CC(C)N(C(=O)COC(=O)/C=C/c1cccc2cccnc12)c1ccccc1, CN(C)C(=O)c1cccnc1OC1CCN(C(=O)Nc2cc(F)cc(F)c2)C1 (stereo not given), CCn1nc(C(=O)N(C)Cc2cnn(-c3ccccc3)c2)c2ccccc2c1=O, O=C(NCC1CCCCO1)C1(Oc2ccc(Cl)cc2)CCNCC1 (stereo not given), CCOc1cc2ccccc2cc1C(=O)N1CCN(CC(=O)Nc2cccc(F)c2)CC1, CC(C)Oc1ccc(C(=O)NC(C)(C)CO)cc1, Cc1ccc(-c2nc3ccccc3o2)cc1NC(=O)C1CC1, COc1ccc(-c2cn(-c3ccc(C)cc3)c(=O)n2CC(=O)Nc2ccc(OC)c(OC)c2)cc1, O=C(NCC1CCCO1)c1cc(Cl)c2c(c1)OCCO2 (stereo not given), COc1cc(Cl)c(C)cc1NC(=O)[C@@H]1CCCN1C(=O)c1cccs1, CC(C)C(=O)NC(NC(=S)Nc1ccccc1)C(Cl)(Cl)Cl (stereo not given), CCCCCC1CCC(C(=O)Oc2ccc(C#N)cc2)CC1 (stereo not given), CCCNC(=O)c1cn(-c2ccccc2)nc1-c1cccnc1, Cc1ccc(S(=O)(=O)N2CCOCC2)cc1NC(=O)c1ccncc1, CCCCn1nc(C(=O)Nc2cc(Cl)ccc2C)c2ccccc2c1=O, N#CC1(NC(=O)COC(=O)Cc2n[nH]c(=O)c3ccccc23)CCCCC1, Cc1c(Cc2ccccc2)c(=O)oc2c(C)c(OC(C)C(=O)O)ccc12 (stereo not given), Cc1[nH]c2ccccc2c1C(=O)C(C)Sc1nnc(C2CC2)o1 (stereo not given), CCOC(=O)N1CCN(C(=S)Nc2ccc(C)cc2C)CC1, CCn1nnc(NC(=O)c2cc3ccccc3cc2OC)n1, CCCc1cc(=O)oc2c(C)c(OCC(=O)c3ccc(-c4ccccc4)cc3)ccc12, COc1ccc(-c2c(C)c3ccc(O)c(CN4CCCC4)c3oc2=O)cc1OC, Cc1cccc(-c2cc(C(=O)NCC3CCCO3)c3ccccc3n2)c1 (stereo not given), Oc1c(Br)cc(/C=N/NC(=S)NCC2CCCO2)cc1Br (stereo not given), COc1ccc(-c2c(C)c3ccc(OCC(=O)OC(C)(C)C)cc3oc2=O)cc1OC, O=C(CCN1C(=O)c2ccccc2S1(=O)=O)Nc1ccc(S(=O)(=O)N2CCCC2)cc1, Cc1cc2oc(C(=O)Nc3ccc(S(=O)(=O)N4CCCC(C)C4)cc3)cc(=O)c2cc1C (stereo not given), CCN(c1ccc(Cl)cc1)S(=O)(=O)c1nnc(NC(=O)c2ccco2)s1, Cc1ccc(CSc2nsc(C)c2C#N)cc1, N#Cc1cccc(NC(=O)CSc2nnc(Cc3ccccc3)o2)c1, Cc1cccc(Cn2c(=O)n(CCC(=O)NCCc3ccc(Cl)cc3)c(=O)c3sccc32)c1, O=C(OCc1cn([C@@H]2C[C@H](c3ccc(Cl)cc3)N(Cc3cccs3)C[C@H]2O)nn1)c1ccccc1, Cc1ccc(C(=O)c2ccccc2C(=O)OCc2ccccc2Cl)cc1, CNC(=O)C(=O)NC1CC(C)(C)NC(C)(C)C1

Potency, active:
C/C(=N/NC(=S)NCc1ccccc1)c1cccc(C(F)(F)F)c1 12.6 µM, CN(c1ccccc1)c1cc(=O)c2ccnc(Nc3cccc([S+](C)(=O)[O-])c3)c2o1 56.2 µM, O=C(c1cccc(F)c1)N1CCN(c2ccc([N+](=O)[O-])c3cccnc23)CC1 39.8 µM, O=C(CSc1nnc(-c2ccccc2)c2ccccc12)c1ccc2c(c1)OCCCO2 44.7 µM, CC[n+]1c(C)n(-c2ccccc2)c2ccc(NC(C)=O)cc21 39.8 µM, O=C(CSc1nc2ccc(NC(=O)c3ccc(F)cc3)cc2s1)NC1CCCCC1 3.98 µM, O=C1[C@@H]2C[C@@H](CN2Cc2ccc3ccccc3n2)Oc2ccccc2N1Cc1ccccc1 8.91 µM, Cc1cc2nc(-c3ccco3)c(Cc3cccc(F)c3)n2c(C)c1Br 11.2 µM, N#CC1=C(N)Oc2[nH]c(=S)[nH]c(=O)c2C12C(=O)Nc1ccccc12 (stereo not given) 14.1 µM, O=C(Cc1cccc(Cl)c1)N1CCC(c2nn(-c3ccc(Cl)cc3)c(=O)[nH]2)CC1 20 µM, CCOC(=O)C(NS(=O)(=O)c1ccc(C)cc1)(C(F)(F)F)P(=O)(OCC(C)C)OCC(C)C (stereo not given) 39.8 µM, COc1ccc(C(=O)NCC[N+](C)(C)C)cc1 39.8 µM, Cc1csc(NC(=S)Nc2cccc(Cl)c2)n1 8.91 µM, COc1cc(NS(=O)(=O)c2ccc(N/C=C(\C=O)c3nc4cc(Cl)ccc4o3)cc2)nc(OC)n1 22.4 µM, c1ccc(CNc2ncncc2-c2cccnc2)cc1 39.8 µM, CCOC(=O)C1Nc2ccc(C(F)(F)F)cc2C2C=CCC12 (stereo not given) 17.8 µM, CC1CCCCC1NC(=O)CSc1nnc(-c2ccncc2)n1CCCN(C)C (stereo not given) 0.355 µM, CC1CC(=S)Nc2ccccc2N1Cc1ccccc1 (stereo not given) 44.7 µM, Cc1ccc(-c2nc(SCc3ccc(Br)cc3)n3[nH]c(=O)cc3n2)cc1 31.6 µM, O=C(NC(=S)Nc1cccc2c(O)cccc12)c1cccc(Br)c1 17.8 µM
